Hits are enriched below; roughly 2.9% of the tested compounds scored in any of these assays.
MEKK2 WT-MEK5: modulators of MEK5 binding to wildtype MEKK2, primary screen, biochemical, multiplex bead flow cytometry, Alexa488-MEK5 | Mitogen-activated protein kinase kinase kinase 2 (Homo sapiens), Q9Y2U5 | Alexa488-MEK5 binding to MEKK2 WT; actives lie on both sides | binding response (% of control), % at 10 µM | 290,000 tested, 1.1% active | AID 1531, 2009; in the data active = binding response below about 67% or above about 130%
dFosB activator: activators of delta FosB homodimer, primary screen, biochemical, fluorescence polarization, TAMRA-CDK5 oligo, single point | 340,000 tested, 0.99% active | purified delta FosB; percent of positive-control signal above neutral wells | Protein FosB (Mus musculus), P13346 | activation, % at 25 µM;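 active = mean activation above about 17%, with every replicate also reaching it, limit read from the data, passing the limit was not always enough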
Target sequence (P13346 whole entry, looked up): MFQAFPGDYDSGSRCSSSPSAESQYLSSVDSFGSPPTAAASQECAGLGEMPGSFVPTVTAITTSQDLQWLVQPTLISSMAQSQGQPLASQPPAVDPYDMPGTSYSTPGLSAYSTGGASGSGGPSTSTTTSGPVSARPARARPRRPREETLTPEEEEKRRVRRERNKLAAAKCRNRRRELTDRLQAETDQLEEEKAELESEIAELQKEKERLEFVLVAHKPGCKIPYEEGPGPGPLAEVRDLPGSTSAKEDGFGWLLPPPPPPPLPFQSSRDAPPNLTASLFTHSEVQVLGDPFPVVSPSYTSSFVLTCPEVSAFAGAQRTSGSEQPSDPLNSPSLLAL
FID counter: compounds displacing fluorescent DNA intercalator, primary screen, artefact control for HCV NS3 helicase inhibitor project, biochemical, FID fluorescence; 290,000 tested, 0.17% active; inhibition, % at 7.9 µM; DNA fluorescent intercalator displacement; AID 1845, 2009; in the data active = inhibition above about 37%;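 also: higher means more ethidium bromide displaced from hairpin DNA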
MEKK3 PB1 HTS: modulators of MEKK3-MEK5 PB1 binding, primary screen, biochemical, wildtype MEKK3, multiplex bead flow cytometry, Alexa488-MEK5 | Mitogen-activated protein kinase kinase kinase 3 (Homo sapiens), Q99759 | bead-based flow cytometry, Alexa488-MEK5 binding to MEKK3; actives lie on both sides; 0 = blocked by unlabeled MEK5, 100 = vehicle | binding response (% of control), % at 10 µM | 290,000 tested, 1.4% active;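 active = binding response more than 3 SD above or below the average of its plate-row segment, actives on both sides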;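 also: Alexa488 bead fluorescence after subtracting the streptavidin-only scavenger bead signal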
MEKK2 mut-MEK5: MEK5 binding signal on mutant MEKK2 PB1, primary screen, biochemical, multiplex bead flow cytometry, Alexa488-MEK5; Alexa488-MEK5 binding to MEKK2 mutant; percent response, % at 10 µM; 290,000 tested, 0.35% active; AID 1530, 2009; in the data active = percent response above about 24%, passing the limit was not always enough
MEKK2wt confirm: modulators of MEK5 binding to wildtype MEKK2, confirmation, biochemical, single concentration, multiplex bead flow cytometry. shares compounds with MEKK3 PB1 HTS. Alexa488-MEK5 binding to MEKK2 WT; actives lie on both sides. binding response (% of control), % at 10 µM. 5,900 tested, 2.4% active; in the data active = binding response below about 16% or above about 210%; inactive = in between
MEKK2mut confirm: mutant MEKK2 PB1-MEK5 binding signal retest – biochemical, single concentration, multiplex bead flow cytometry, confirmation. AID 1893, 2009. 5,900 tested, 2% active. shares compounds with MEKK3 PB1 HTS. percent response, % at 10 µM. Alexa488-MEK5 binding to MEKK2 mutant; in the data active = percent response mostly above about 71%, no sharp cut-off; inactive = mostly below about 38%;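 also: higher means compound restores mutant binding toward wildtype level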
MEKK3-MEK5 inh: MEKK3 wild-type PB1 binding to MEK5, inhibitors, confirmation, biochemical, bead multiplex flow cytometry, single concentration, wildtype. Alexa488-MEK5 binding to MEKK3; stronger effect = lower value. AID 1894, 2009. 5,900 tested, 1.8% active. shares compounds with MEKK3 PB1 HTS. binding response (% of control), % at 10 µM;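 active = binding response below 72% of control, or above a set upper limit, though filed actives all read lower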
Each line names hits and unclear results; the compound was inactive in the other large screens (follow-up assays come after a bar, where shown); [ ] = dose if it differs, or a comment.

CCOc1cccc(CNCc2ccc(C(=O)O)cc2)c1	MEKK3 PB1 HTS 50[inhibitor] | MEKK2wt confirm inactive | MEKK2mut confirm inactive | MEKK3-MEK5 inh inactive
NC(=O)C1CC(=O)N(c2ccc(OCc3ccc(F)cc3)cc2)C1 (stereo unspecified)	none
Cc1c(C(=O)NCc2ccc3c(c2)cc(C)n3C)cccc1[N+](=O)[O-]	MEKK3 PB1 HTS 73.0[inhibitor] | MEKK2wt confirm inactive | MEKK2mut confirm inactive | MEKK3-MEK5 inh inactive
COc1cc(O)c(C(CCN2CCCCC2)c2ccc(N(C)C)cc2)c(OC)c1 (stereo unspecified)	none (no result: FID counter)
Cc1cccc(N2CCN(C(=O)Cc3cn(C)c4ccccc34)CC2)c1C	MEKK3 PB1 HTS 130.0 | MEKK2wt confirm inactive | MEKK2mut confirm inactive | MEKK3-MEK5 inh inactive
CCOC(=O)c1c(CSc2ccccc2)n(C)c2cc(Br)c(OCC(O)CNC(CO)(CO)CO)cc12 (stereo unspecified)	MEKK3 PB1 HTS 69[inhibitor] | MEKK2wt confirm inactive | MEKK2mut confirm inactive | MEKK3-MEK5 inh inactive
COc1ccc2cc3cc(C(=O)Nc4cc(OC)c(OC)c(OC)c4)oc3nc2c1	none
COc1ccccc1NC(=O)Cc1nn(C)c(=O)c2ccccc12	none
CCOC(=O)N/N=C/c1c(C)c(C(=O)c2ccc(F)cc2)n2ccccc12	MEKK3 PB1 HTS 74[inhibitor] | MEKK2wt confirm inactive | MEKK2mut confirm inactive | MEKK3-MEK5 inh inactive
CN(C)S(=O)(=O)N(CCN1CCOCC1)Cc1ccccc1F	MEKK2 mut-MEK5 24.0 | MEKK2wt confirm inactive | MEKK2mut confirm inactive | MEKK3-MEK5 inh inactive
Cc1ccc(S(=O)(=O)N2CCCCC2C(=O)N(C)c2ccccc2)cc1 (stereo unspecified)	none
CCOc1ccc(/C=N/NC(=O)c2ccc(F)cc2)cc1CN1CC2CC(C1)c1cccc(=O)n1C2 (stereo unspecified)	none (no result: MEKK2 WT-MEK5, FID counter, MEKK3 PB1 HTS, MEKK2 mut-MEK5)
c1ccc(CNc2nc(NCc3ccccc3)c3ccccc3n2)cc1	MEKK2 WT-MEK5 262, MEKK2 mut-MEK5 140 | MEKK2wt confirm 256 | MEKK2mut confirm 116 | MEKK3-MEK5 inh inactive
CC(Nc1ccccc1)c1ccncc1 (stereo unspecified)	MEKK3 PB1 HTS 133 | MEKK2wt confirm inactive | MEKK2mut confirm inactive | MEKK3-MEK5 inh inactive
O=C1S/C(=C/c2ccccc2)C(=O)N1CC(O)Cn1c2ccccc2c2ccccc21 (stereo unspecified)	MEKK3 PB1 HTS 75[inhibitor] | MEKK2wt confirm inactive | MEKK2mut confirm inactive | MEKK3-MEK5 inh inactive
O=C(CSc1nc(NS(=O)(=O)c2ccccc2)cc(=O)[nH]1)Nc1ccc(Cl)cc1	none
Cc1nn(CCC(N)=S)c2nc(-c3cccs3)cc(C(F)(F)F)c12	MEKK3 PB1 HTS 151 | MEKK2wt confirm inactive | MEKK2mut confirm inactive | MEKK3-MEK5 inh inactive
C#CC(=O)N(c1cccc(OC)c1)C(C(=O)NC1CCCC1)c1cccs1 (stereo unspecified)	none
CC(C)CC(=O)NC(=S)Nc1nc(-c2ccc(Cl)cc2)cs1	MEKK3 PB1 HTS 155 | MEKK2wt confirm inactive | MEKK2mut confirm inactive | MEKK3-MEK5 inh inactive
CC(CC(C)C(=O)N1CCOCCN(C(=O)C(C)CC(C)C(=O)O)CCOCC1)C(=O)O (stereo unspecified)	none
Cc1ccccc1S(=O)(=O)c1cc(C#N)c(=O)[nH]c1N	MEKK3 PB1 HTS 69.0[inhibitor] | MEKK2wt confirm inactive | MEKK2mut confirm inactive | MEKK3-MEK5 inh inactive
Cc1cc(C(=O)COC(=O)C23CC4CC(CC(O)(C4)C2)C3)c(C)n1C	none (no result: MEKK2 WT-MEK5, FID counter, MEKK3 PB1 HTS, MEKK2 mut-MEK5)
